Assay results: PubChem BioAssay (Tox21)
Records with an inconclusive call do not appear. Values without a mark were called inactive. Unless noted, calls follow the shape of the dose curve; as a rule, active = well fitted cell-killing curve with a large enough effect in the repeat runs; inconclusive = weak or mixed curves; inactive = no such curve, though single readings can be large or run the other way.

Test: qHTS assay for small molecule activators of the heat shock response signaling pathway (AID 743210; active = well fitted activation curve with a large enough effect in the signal ratio in the repeat runs, with a control signal flat, not every such curve was filed as active; the % refers to the signal ratio)
Settings: HeLa HSE-bla reporter, beta-lactamase ratio, 5 h; series mostly up to 62.6 µM; activation: at the top concentration
Outline: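 Compound exposure lasted 5 h at 37 C in HeLa cells carrying a heat-shock-element-driven beta-lactamase reporter. Read-out: fluorescence intensity after 2.5 h room-temperature loading with LiveBLAzer B/G FRET substrate.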
% is scaled to controls: 0 for no effect and ±100 for the full control effect.

SMILES | activation
CCOc1ccccc1OCCN[C@H](C)Cc1ccc(OC)c(S(N)(=O)=O)c1 | -0.894%
CC(CN1CC(=O)NC(=O)C1)N1CC(=O)NC(=O)C1 (stereo not drawn) | 0.199%
C=COCCCCO | -0.0369%
O=C(O)/C=C(\CC(=O)O)C(=O)O | 2.59%
CCC(C)SSC(C)CC (stereo not drawn) | 0.875%
Cc1ccc(S(=O)(=O)NC(=O)NN2CC3CCCC3C2)cc1 (stereo not drawn) | -0.874%
CNCCc1ccccn1 | 0.689%
CC[N+](C)(CC)CC | 0.842%
CC(C)(C)NCC(O)COc1cccc2c1CCC(=O)N2 (stereo not drawn) | -0.349%
CCCCCCCCS(=O)(=O)O | 0.248% [at 81.1 µM]
C/C(=N\O)c1ccc(OCC(=O)N2CCCCC2)cc1 | -0.1%
Clc1cc(Cl)c(Cl)c(Cl)c1Cl | 0.251%
CC1(C)C(=O)C(C)(C)C1=O | -0.451%
Cc1ccc(Br)cc1 | -0.287%
C=CCCCCCCCCOC(C)=O | 0.0097%
CSC(=O)c1cccc2nnsc12 | -0.381%
CN(C)c1ccncc1 | 0.289%

SMILES | activation
C=CCN(CC=C)CC=C | 0.772%
CC(C)(O)CCCC1=CCC(C=O)CC1 (stereo not drawn) | -0.272% [at 81.1 µM]
CC(=O)OC1CCC(C(C)(C)C)CC1 (stereo not drawn) | 1.04%
CC/C=C\CCOC(=O)c1ccccc1 | -2.17%
O=C(O)P(=O)(O)O | -1.49%
COc1cnc(NS(=O)(=O)c2ccc(N)cc2)nc1 | -0.2%
CCCCCCCCCCCCCCCCN(C)C | -0.814% [at 5.95 µM]
CC[C@@]1(c2ccccc2)NC(=O)N(C)C1=O | -0.123%
Cc1cc(O)c(Cl)cc1C | -0.277%
C[C@@H]1CC[C@@]2(OC1)O[C@H]1C[C@H]3[C@@H]4CC[C@H]5C[C@@H](O)CC[C@]5(C)[C@H]4CC(=O)[C@]3(C)[C@H]1[C@@H]2C | 0.0014% [at 5.95 µM]
NS(=O)(=O)c1cc2c(cc1C(F)(F)F)NCNS2(=O)=O | 0.291%
CCN(CC)CC | -0.368% [at 81.1 µM]
COc1ccc2cc(CCC(C)=O)ccc2c1 | -0.385%
CC(=O)OC/C=C(/C)CCC=C(C)C | -0.114%
CCCCN1C(=O)c2ccccc2C1=O | -0.315% [at 81.1 µM]
CCC(C)(C)C | 0.0841% [at 81.1 µM]

Test: qHTS assay to identify small molecule agonists of the peroxisome proliferator-activated receptor delta (PPARd) signaling pathway - cell viability counter screen (AID 743211); also: nearly all actives have a fitted effect of over 55% in size
Settings: PPARd-bla HEK293H viability, CellTiter-Glo luminescence, 17 h; series mostly up to 62.6 µM; activity change, negative = cytotoxicity: at the top concentration
Outline: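 Read-out: CellTiter-Glo luminescence, 30 min RT, measured in the same wells as the beta-lactamase reporter. Cells: GeneBLAzer PPAR delta UAS-bla HEK293H, 3000 cells/well, compound exposure 17 h at 37C.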

SMILES | activity change, negative = cytotoxicity
CCOc1ccccc1OCCN[C@H](C)Cc1ccc(OC)c(S(N)(=O)=O)c1 | 2.12%
CC(CN1CC(=O)NC(=O)C1)N1CC(=O)NC(=O)C1 (stereo not drawn) | 2.29%
C=COCCCCO | 0.74%
O=C(O)/C=C(\CC(=O)O)C(=O)O | 0.451%
CC(=O)c1ccc2ccc3ccccc3c2c1 | 1.67%
CCC(C)SSC(C)CC (stereo not drawn) | 0.486%
Cc1ccc(S(=O)(=O)NC(=O)NN2CC3CCCC3C2)cc1 (stereo not drawn) | 5.93%
CNCCc1ccccn1 | 4.72%
CC(C)(C)NCC(O)COc1cccc2c1CCC(=O)N2 (stereo not drawn) | 15.8%
CCCCCCCCS(=O)(=O)O | 3.45% [at 81.1 µM]
C/C(=N\O)c1ccc(OCC(=O)N2CCCCC2)cc1 | 7.62%
Clc1cc(Cl)c(Cl)c(Cl)c1Cl | 14.8%
Cc1ccc(Br)cc1 | -11.6%
C=CCCCCCCCCOC(C)=O | 5.89%
CSC(=O)c1cccc2nnsc12 | 2.7%
C=CCN(CC=C)CC=C | 9.76%
CC/C=C\CCOC(=O)c1ccccc1 | 1.6%
O=C(O)P(=O)(O)O | 8.05%
COc1cnc(NS(=O)(=O)c2ccc(N)cc2)nc1 | -0.313%
CCCCCCCCCCCCCCCCN(C)C | 1.19% [at 5.95 µM]
CC[C@@]1(c2ccccc2)NC(=O)N(C)C1=O | 2.13%
Cc1cc(O)c(Cl)cc1C | 6.11%
C[C@@H]1CC[C@@]2(OC1)O[C@H]1C[C@H]3[C@@H]4CC[C@H]5C[C@@H](O)CC[C@]5(C)[C@H]4CC(=O)[C@]3(C)[C@H]1[C@@H]2C | 5.8% [at 5.95 µM]
NS(=O)(=O)c1cc2c(cc1C(F)(F)F)NCNS2(=O)=O | -4.69%
CCN(CC)CC | 0.43% [at 81.1 µM]
COc1ccc2cc(CCC(C)=O)ccc2c1 | 7.32%
CC(=O)OC/C=C(/C)CCC=C(C)C | 2.22%
CCCCN1C(=O)c2ccccc2C1=O | 5.19% [at 81.1 µM]
CCC(C)(C)C | 3.22% [at 81.1 µM]
Cc1ccc2ccccc2n1 | 6.87%
